In PubChem BioAssay:
A number with no mark means an inactive call. No rule for the calls is given here.

Assay: compounds altering viability of human ES cells (AID 493140);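 also: cells exposed to compounds for four days before counting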
Details: human embryonic stem cell survival screen; hits give high values

| SMILES | survival |
| --- | --- |
| COc1ccc2nccc(C(=O)O)c2c1 | 19.9 |
| CCCCCCCC/C=C\C/C=C\C=C\C(O)CCCC(=O)O (centres undefined) | 116 |
| CCCCC/C=C\C[C@@H](O)/C=C/C=C\CCC(=O)O | 67.7 |
| CC(C)c1cc(/C=C(\C#N)C(=O)NCCCc2ccccc2)cc(C(C)C)c1O | 124 |
